# In the supplement of paper PMC8728848:
# Many of the other results were omitted from the sample, so the strongest signals are more common in it than they were.
# B1: Awp1 (Candida glabrata) (protein)
# chain: MSLITIFAFLIKATLVLSLDILTPTTLTGDQTFNEDVSVVSSLTLNDGSQYLFNNLLQIAPSSASVTANALAAVSVFTFSLPPSSSLSNSGTLIISNSNTGPSTEQHIVITPNVMANTGTITLSLAHTNTDSSSTLIIDPVTFYNTGTINYESIGSETNDPSLTGNILSIGSSGRTLQNLGTINLNAANSYYLLGTITENSGSINVQKGFLYVNALDFIGNTINLSTTTALAFISPVSQVVRVRGVFFGNIIASVGSSGTFSYNTQTGILTVTTNGVYSYDIGCGYNPALMSGQQETLSFQGNPYDTFLVLVNQPIPSDLTCAAVSSSITPSSSVEPSSSVVPSSSVEPSSSVEPSSSVEPSSSVEPSSSVEPSSSVEPSSSVEPSSSVEPSSSVEPSSSVEPSSSVEPSSSVEPSSSVEPSSSVEPSSSVEPSSSVEPSSSVEPSSSVEPSSSVEPSSLIVPSSSVEPSSSVLPSSSVVPSSSVEPSTPPIPSSSVEPSSSVVPSSPAVPSSSVEPSTPPIPSSSVVSASVFDTSSTLPSSPSVPPSSVSPSTISTPSSSAAPSSFCPTCVSSGTPPAPSSSAIVPTSSAGGGNGGDNREPGAAGQPGAAGQPGAAGQPGAAGQPGAAGQPGAAGQPGAAGQPGAAGQPGAAGQPGAAGQPGAGFGVGSEQPTPGAGAGSGSADGNQSGTGSGTGNGQQGSGQAGSGQAGSGQEGSGQAGSGQAGSGQAGSGQAGSGQAGLDNTASGQSEGGQASAMDGDQSGRDGQSNSGSLLQPNAQQGTGSGTGSDIGADQASGESPGQIGDAQPGSGTDQSSGRHSLAAEARTSQSHSLAADARTRSTTRQTSVIAPDTAPGTASGTAPGTAPGTAVVTTFHGCGTVNHKGMINILLALALLVLL
# Columns and labels:
# Test in all cases: glycan array binding signal (z-score within array); higher = stronger binding
# Settings in all cases: glycan notation: IUPAC condensed, linker removed
# [1] = biological target: Gal(b1-4)GlcNAc(b1-6)Gal(b1-4)GlcNAc
# In short: (§1)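 The Consortium for Functional Glycomics database supplied 3228 glycan arrays, of which those lacking an available protein sequence were dropped. The binding signal, a within-array Z-score, was averaged across arrays of the same protein sequence and across linkers. Negative scores can be read as non-binding.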
# [2] = biological target: GalNAc(b1-4)GlcNAc(b1-3)GalNAc(b1-4)GlcNAc
# In short: as §1
# [3] = biological target: GalNAc(b1-6)GalNAc
# In short: as §1
# [4] = biological target: GalNAc4S6S(b1-4)GlcNAc
# In short: as §1
# [5] = biological target: GlcA3S(b1-3)Gal(b1-4)GlcNAc(b1-2)Man
# In short: as §1
# [6] = biological target: GlcNAc(b1-2)[GlcNAc(b1-4)]Man(a1-3)[GlcNAc(b1-4)][GlcNAc(b1-2)Man(a1-6)]Man(b1-4)GlcNAc(b1-4)GlcNAc
# In short: as §1
# [7] = biological target: GlcNAc(b1-2)[GlcNAc(b1-6)]Man(a1-6)[GlcNAc(b1-2)Man(a1-3)]Man(b1-4)GlcNAc(b1-4)[Fuc(a1-6)]GlcNAc
# In short: as §1
# [8] = biological target: GlcNAc(b1-2)[GlcNAc(b1-6)]Man(a1-6)[GlcNAc(b1-4)][GlcNAc(b1-2)Man(a1-3)]Man(b1-4)GlcNAc(b1-4)GlcNAc
# In short: as §1
# [9] = biological target: GlcNAc(b1-3)Gal(b1-3)GalNAc
# In short: as §1
# [10] = biological target: GlcNAc(b1-3)Gal(b1-4)GlcNAc(b1-3)Gal(b1-4)GlcNAc(b1-2)Man(a1-3)[GlcNAc(b1-3)Gal(b1-4)GlcNAc(b1-3)Gal(b1-4)GlcNAc(b1-2)Man(a1-6)]Man(b1-4)GlcNAc(b1-4)GlcNAc
# In short: as §1
# [11] = biological target: GlcNAc(b1-3)Gal(b1-4)GlcNAc(b1-3)Gal(b1-4)GlcNAc(b1-3)Gal(b1-4)GlcNAc(b1-2)[GlcNAc(b1-3)Gal(b1-4)GlcNAc(b1-3)Gal(b1-4)GlcNAc(b1-3)Gal(b1-4)GlcNAc(b1-6)]Man(a1-6)[GlcNAc(b1-3)Gal(b1-4)GlcNAc(b1-3)Gal(b1-4)GlcNAc(b1-3)Gal(b1-4)GlcNAc(b1-2)Man(a1-3)]Man(b1-4)GlcNAc(b1-4)[Fuc(a1-6)]GlcNAc
# In short: as §1
# [12] = biological target: GlcNAc(b1-4)Gal(b1-4)GlcNAc
# In short: as §1
# [13] = biological target: Kdn(a2-3)Gal(b1-3)GalNAc
# In short: as §1
# [14] = biological target: Kdn(a2-3)Gal(b1-4)[Fuc(a1-3)]GlcNAc
# In short: as §1
# [15] = biological target: Man(a1-2)Man(a1-2)Man(a1-3)Man
# In short: as §1
# [16] = biological target: MurNAc(b1-4)GlcNAc
# In short: as §1
# [17] = biological target: Neu5Ac(a2-3)Gal(b1-3)GlcNAc(b1-6)GalNAc
# In short: as §1
# [18] = biological target: Neu5Ac(a2-3)Gal(b1-3)]Neu5Ac(a2-3)Gal(b1-4)]GlcNAc
# In short: as §1
# [19] = biological target: Neu5Ac(a2-3)Gal(b1-4)GlcNAc
# In short: as §1
# [20] = biological target: Neu5Ac(a2-3)Gal(b1-4)GlcNAc(b1-2)Man(a1-3)[GlcNAc(b1-4)][Neu5Ac(a2-3)Gal(b1-4)GlcNAc(b1-2)Man(a1-6)]Man(b1-4)GlcNAc(b1-4)GlcNAc
# In short: as §1
# [21] = biological target: Neu5Ac(a2-3)Gal(b1-4)GlcNAc(b1-3)Gal
# In short: as §1
# [22] = biological target: Neu5Ac(a2-3)Gal(b1-4)GlcNAc(b1-3)Gal(b1-4)GlcNAc(b1-3)Gal(b1-4)GlcNAc(b1-2)Man(a1-3)[Neu5Ac(a2-3)Gal(b1-4)GlcNAc(b1-3)Gal(b1-4)GlcNAc(b1-3)Gal(b1-4)GlcNAc(b1-2)Man(a1-6)]GalNAc
# In short: as §1
# [23] = biological target: Neu5Ac(a2-3)Gal(b1-4)GlcNAc(b1-3)Gal(b1-4)GlcNAc(b1-3)[Neu5Ac(a2-3)Gal(b1-4)GlcNAc(b1-3)Gal(b1-4)GlcNAc(b1-6)]GalNAc
# In short: as §1
# [24] = biological target: Neu5Ac(a2-3)Gal(b1-4)[Fuc(a1-3)]GlcNAc(b1-2)Man
# In short: as §1
# [25] = biological target: Neu5Ac(a2-3)Gal(b1-4)[Fuc(a1-3)]GlcNAc(b1-3)Gal
# In short: as §1
# [26] = biological target: Neu5Ac(a2-3)Gal(b1-4)[Fuc(a1-3)]GlcNAc(b1-3)Gal(b1-4)[Fuc(a1-3)]GlcNAc(b1-3)Gal(b1-4)[Fuc(a1-3)]GlcNAc
# In short: as §1
# [27] = biological target: Neu5Ac(a2-3)Gal(b1-4)[Fuc(a1-3)]GlcNAc(b1-6)[Gal(b1-3)]GalNAc
# In short: as §1
# [28] = biological target: Neu5Ac(a2-3)[GalNAc(b1-4)]Gal(b1-4)GlcNAc
# In short: as §1
# [29] = biological target: Neu5Ac(a2-6)Gal(b1-4)Glc
# In short: as §1
# [30] = biological target: Neu5Ac(a2-8)Neu5Ac(a2-3)Gal(b1-4)Glc
# In short: as §1
# [31] = biological target: Neu5Ac(a2-8)Neu5Ac(a2-3)Gal(b1-4)GlcNAc
# In short: as §1
# [32] = biological target: Neu5Ac(a2-8)Neu5Ac(a2-8)Neu5Ac(a2-8)Neu5Ac(a2-3)[GalNAc(b1-4)]Gal(b1-4)Glc
# In short: as §1
binder,measurement,setting,value
B1,glycan array binding signal (z-score),[1],-0.366
same,glycan array binding signal (z-score),[2],1.95
same,glycan array binding signal (z-score),[3],2.29
same,glycan array binding signal (z-score),[4],1.51
same,glycan array binding signal (z-score),[5],0.488
same,glycan array binding signal (z-score),[6],0.047
same,glycan array binding signal (z-score),[7],-0.571
same,glycan array binding signal (z-score),[8],-1
same,glycan array binding signal (z-score),[9],2.02
same,glycan array binding signal (z-score),[10],-0.505
same,glycan array binding signal (z-score),[11],2.24
same,glycan array binding signal (z-score),[12],1.07
same,glycan array binding signal (z-score),[13],-1.24
same,glycan array binding signal (z-score),[14],-0.924
same,glycan array binding signal (z-score),[15],-0.346
same,glycan array binding signal (z-score),[16],-1.87
same,glycan array binding signal (z-score),[17],0.214
same,glycan array binding signal (z-score),[18],0.442
same,glycan array binding signal (z-score),[19],0.13
same,glycan array binding signal (z-score),[20],0.483
same,glycan array binding signal (z-score),[21],0.691
same,glycan array binding signal (z-score),[22],1.61
same,glycan array binding signal (z-score),[23],-0.297
same,glycan array binding signal (z-score),[24],-0.217
same,glycan array binding signal (z-score),[25],0.412
same,glycan array binding signal (z-score),[26],-0.603
same,glycan array binding signal (z-score),[27],-0.493
same,glycan array binding signal (z-score),[28],-0.217
same,glycan array binding signal (z-score),[29],-1.39
same,glycan array binding signal (z-score),[30],0.225
same,glycan array binding signal (z-score),[31],-0.772
same,glycan array binding signal (z-score),[32],-1.71
